From PubChem BioAssay (NCATS)
Values without a mark were called inactive. A call without a number means that no potency is given here. The source made the active and inactive calls. Calls come from the whole dose curve; as a rule, active = well fitted inhibition curve with a large enough effect; inconclusive = small, poorly fitted or top-dose-only effect; inactive = flat fitted curve, though single readings scatter.

Molecular target: Luciferin 4-monooxygenase (Photinus pyralis) (UniProt P08659)
Experiment: Primary firefly luciferase (FLuc) qHTS assay for identification of artifact compounds. (AID 1845220); note: nearly all actives have a fitted effect of over 60% in size
Settings: purified firefly luciferase, luminescence, 5 min; series mostly up to 54.1 µM
Source text: PI: Alexander Tropsha Ph.D.
UNC Eshelman School of Pharmacy
University of North Carolina, Chapel Hill, North Carolina
Hits from high-throughput screening (HTS) of chemical libraries are often false positives due to their interference with the assay detection technology. In response to this problem, we generated the largest publicly available library of chemical liabilities and developed a free webtool to predict HTS artifacts, both of which are described herein. More specifically, we generated, curated, and integrated HTS datasets for thiol reactivity, redox activity, and luciferase (firefly and nano) activity. Using these curated datasets, we developed and validated several Quantitative Structure-Interference Relationship (QSIR) models to predict nuisance behavior. […] These models were employed for virtual profiling of the National Center for Advancing Translational Science's (NCATS) in-house library, and 256 compounds for each assay were selected for the experimental validation of nuisance behavior. The BA for these external predictions ranged from 58 to 78% for compounds within the applicability domains of the models. […] The models developed in this study, along with aggregation models previously developed by our group (SCAM Detective) were implemented in "Liability Predictor," an online tool which may be used as part of chemical library design or for triaging HTS hits. Both the models and the curated datasets are publicly available at https://liability.mml.unc.edu/.
SEQUENCE No. (e.g., 1, 2, 3, etc.); […] (e.g., Cells, Incubation, Reagent, etc.); VALUE; DESCRIPTION.
1; Reagent; 3 uL; Luciferase substrate mixture.
2; Compounds and control; 16 nL; Kalypsis pin tool (Wako USA) equipped with a 1536-well pin head.
4; Reagent; 1 uL; Luciferase enzyme.
6; Detection; Luminescence, ViewLux microplate reader.
NOTES (numbers refer to Sequence numbers above)
1. 3 uL of luciferase substrate mixture containing D-luciferin and ATP (final concentrations of 10 uM and 10 uM, respectively) in assay buffer (10 mM Mg-acetate, 0.01% Tween-20, 0.05% bovine serum albumin, 50 mM Tris acetate, pH 7.6) was dispensed into all wells of a 1536-well assay plate (solid-bottom white plate; Greiner Bio One, Monroe, NC).
2. A Wako Pin-tool (Wako Automation, Richmond, VA) was used to transfer 16 nL of compounds (consisting of 7-plates in qHTS format, final concentration range 18.3 nM to 114 uM) or control PTC124 (final concentration range 1.22 nM to 40 uM).
3. 15 min. incubation at room temperature protected from light.
4. 1 uL of luciferase enzyme (final concentration 10 nM, Photinus pyralis luciferase) or buffer was dispensed for a final assay volume of 4 uL.
5. Plates were centrifuged (121xg, 15 seconds) and incubated for 5 minutes.
6. Samples were read for luminescence on a ViewLux CCD imager (PerkinElmer). Data were normalized to no-enzyme (0% activity) and no-inhibitor (DMSO; 100%) controls and the resulting percent inhibition data were fitted to a 4-parameter Hill equation using NCATS in-house software.

**Q.** With `CC(=O)c1ccc(O[C@@H]2O[C@H](CO)[C@@H](O)[C@H](O)[C@H]2O)cc1` as the molecule, how does the Potency read?
**A.** inactive

**Q.** With `C/C1=C\CC[C@H](C)CCO[C@@H]2O[C@H](CO[C@@H]3OC[C@](O)(COC1=O)[C@H]3O)[C@@H](O)[C@H](O)[C@H]2O` as the molecule, how does the Potency read?
**A.** inactive

**Q.** Which Potency does the source give for `Oc1ccc2nc(CN3CCC(Cc4ccccc4F)CC3)[nH]c2c1` here?
**A.** inactive

**Q.** How did the Potency turn out when `Cc1ccccc1-n1c([C@H](C)Nc2nc(N)nc3nc[nH]c23)nc2cccc(C)c2c1=O` was run?
**A.** inactive

**Q.** How did the Potency turn out when `COc1ccc([C@H]2CNC(=O)C2)cc1OC1CCCC1` was run?
**A.** inactive

**Q.** With `C=C1C[C@]23C[C@H]1CC[C@H]2C1=C[C@H]2OC(=O)[C@@](C)([C@H]1[C@@H]3C(=O)O)[C@H]2O` as the molecule, how does the Potency read?
**A.** inactive

**Q.** How did the Potency turn out when `COc1ccc(F)cc1-c1cc(NC(=O)[C@@H]2CCCNC2)ncc1Cl` was run?
**A.** inactive

**Q.** Which Potency does the source give for `Cc1cc(OCc2nnc(SC3CCCC3)n2-c2cccnc2)ccc1-c1ccc(S(C)(=O)=O)cc1` here?
**A.** inactive

**Q.** `COc1ccc(C2(O)c3ccccc3NC(=O)C2O)cc1` (stereo not given) was tested. Which Potency did it give?
**A.** inactive

**Q.** Which Potency does the source give for `C=C1C(=O)O[C@@H]2/C=C(\C)C(=O)/C=C/[C@](C)(O)C[C@@H](OC(=O)C(C)C)[C@@H]12` here?
**A.** inactive

**Q.** `COc1c(Nc2ncc(Cl)c(N[C@H]3[C@@H](C(N)=O)[C@@H]4C=C[C@H]3C4)n2)ccc2c1CC[C@@H](N1CCOCC1)CC2` was tested. Which Potency did it give?
**A.** inactive

**Q.** With `CCOC(=O)CCN(C(=O)c1ccc2c(c1)nc(CNc1ccc(C(=N)N)cc1)n2C)c1ccccn1` as the molecule, how does the Potency read?
**A.** inactive

**Q.** Which Potency does the source give for `C=C1CN(Cc2ccc(C(=O)Nc3ccccc3N)cc2)C(=O)c2ccccc21` here?
**A.** inactive

**Q.** How did the Potency turn out when `CC(=O)O[C@@H]1[C@@H](O)[C@H](C)O[C@@H](O[C@H]2[C@@H]3C=CO[C@@H](O[C@@H]4O[C@H](CO)[C@@H](O)[C@H](O)[C@H]4O)[C@@H]3[C@@]3(CO)O[C@@H]23)[C@@H]1OC(=O)/C=C/c1ccccc1` was run?
**A.** inactive

**Q.** For `OC[C@H]1O[C@@H](OCCc2ccccc2)[C@H](O[C@@H]2OC[C@](O)(CO)[C@H]2O)[C@@H](O)[C@@H]1O`, which Potency is on record?
**A.** inactive

**Q.** Which Potency does the source give for `Cc1[nH]c2ccccc2c1C1=C(NCCc2ccc(F)cc2)C(=O)N(C)C1=O` here?
**A.** inactive

**Q.** With `CC1CC(=O)C2=C(CCC3(O)C(O)c4c(O)cccc4C(=O)C23O)C1` (stereo not given) as the molecule, how does the Potency read?
**A.** inactive

**Q.** How did the Potency turn out when `CS(=O)(=O)N1CCC(NC(=O)c2[nH]ncc2NC(=O)c2c(Cl)cccc2Cl)CC1` was run?
**A.** inactive

**Q.** `C[C@@H]1C(=O)O[C@H](C)[C@H]1CC(=O)[C@](C)(O)[C@H]1CC[C@@]2(O)C3=CC(=O)[C@@H]4C[C@@H](O)[C@@H](O)C[C@]4(C)C3CC[C@]12C` (stereo not given in full) was tested. Which Potency did it give?
**A.** inactive

**Q.** How did the Potency turn out when `O=C1NC(Cc2c[nH]c3ccccc23)C(=O)NC1Cc1cnc[nH]1` (stereo not given) was run?
**A.** inactive

**Q.** With `C[C@@H]1O[C@@H](O[C@H]2[C@@H]3C=CO[C@@H](O[C@@H]4O[C@H](CO)[C@@H](O)[C@H](O)[C@H]4O)[C@@H]3[C@@]3(CO)O[C@@H]23)[C@H](OC(=O)/C=C/c2ccc(O)c(O)c2)[C@H](O)[C@H]1O` as the molecule, how does the Potency read?
**A.** inactive

**Q.** For `C=CC1C(OC2OC(CO)C(O)C(O)C2O)OC=C(C(=O)OC)C1CC(=O)OCC1C(C)C(O)CC1C(CO)COC(=O)CC1C(C(=O)O)=COC(OC2OC(CO)C(O)C(O)C2O)/C1=C\C` (stereo not given), which activity change, negative = inhibition is on record?
**A.** -4.67% [at 11.6 µM]

**Q.** `O=S(=O)(Nc1ccccn1)c1ccc(N=Cc2c(O)[nH]c3ccc4ncsc4c23)cc1` was tested. Which outcome did it give?
**A.** inactive [at 11.6 µM]

**Q.** `N#C[C@@H]1CCCN1C(=O)CNC12CC3CC(CC(O)(C3)C1)C2` was tested. Which Potency did it give?
**A.** inactive

**Q.** Which Potency does the source give for `CC(C(O)/C=C/C(C)(C)O)C1CCC2(C)C3C(=O)C=C4C(CCC(O)C4(C)C)C3(C)CCC12C` (stereo not given) here?
**A.** inactive

**Q.** With `CC(C)c1cc(C(=O)N2CC[C@@H](NC(=O)C3CC3)C2)n[nH]1` as the molecule, how does the Potency read?
**A.** inactive

**Q.** With `CN[C@@H]1[C@H](O[C@H]2[C@H](O[C@@H]3[C@@H](O)[C@H](O)[C@@H](N=C(N)N)[C@H](O)[C@H]3N=C(N)N)O[C@@H](C)[C@]2(O)C=O)O[C@@H](CO)[C@H](O)[C@H]1O` as the molecule, how does the Potency read?
**A.** inactive

**Q.** With `CCOC(=O)c1sc(NC(=O)[C@H](C(C)C)n2c(=O)[nH]c3ccccc3c2=O)nc1C` as the molecule, how does the Potency read?
**A.** inactive

**Q.** For `OCc1ccc(O[C@@H]2O[C@H](CO)[C@@H](O)[C@H](O)[C@H]2O)cc1`, which Potency is on record?
**A.** inactive

**Q.** How did the Potency turn out when `O=C1OCc2cc3cccc(O[C@@H]4O[C@H](CO)[C@@H](O)[C@H](O)[C@H]4O)c3c(O)c21` was run?
**A.** inactive

**Q.** With `CC(=O)O[C@@H]1[C@@H](OC(=O)/C=C/c2ccccc2)[C@@H](OC(C)=O)[C@H](O[C@H]2[C@@H]3C=CO[C@@H](O[C@@H]4O[C@H](CO)[C@@H](O)[C@H](O)[C@H]4O)[C@@H]3[C@@]3(CO)O[C@@H]23)O[C@H]1C` as the molecule, how does the Potency read?
**A.** inactive

**Q.** Which Potency does the source give for `C=C1CCC2C(C)(C(=O)O)CCCC2(C)C1CC/C(=C\CO)CO` (stereo not given) here?
**A.** inactive

**Q.** Which Potency does the source give for `CC(O)c1cc(C(=O)N[C@@H](C)Cn2ccc(-c3ccc(C#N)c(Cl)c3)n2)n[nH]1` (stereo not given in full) here?
**A.** inactive

**Q.** Which Potency does the source give for `C=C1CCC2C(C)(COC(C)=O)CCCC2(C)C1CCC(C)CC(=O)O` (stereo not given) here?
**A.** inactive

**Q.** For `COc1ccc(/C=C/C(=O)O[C@H]2[C@H](O[C@H]3[C@@H]4C=CO[C@@H](O[C@@H]5O[C@H](CO)[C@@H](O)[C@H](O)[C@H]5O)[C@@H]4[C@@]4(CO)O[C@@H]34)O[C@@H](C)[C@H](O)[C@H]2OC(C)=O)cc1`, which Potency is on record?
**A.** inactive

**Q.** With `CC1(C)CCC2(C(=O)OC3OCC(O)C(O)C3O)CCC3(C)C(=CCC4C5(C)CC(O)C(OC6OC(COC7OCC(O)C(O)C7O)C(O)C(O)C6O)C(C)(C)C5CCC43C)C2C1` (stereo not given) as the molecule, how does the outcome read?
**A.** inactive [at 11.6 µM]

**Q.** How did the Potency turn out when `CCn1c(=O)c(-c2ccn[nH]2)cc2c(C)nc(N)nc21` was run?
**A.** inactive

**Q.** Which activity change, negative = inhibition does the source give for `C[C@@H]1O[C@@H](O[C@@H]2[C@@H](O)[C@H](O[C@H]3CC[C@@]4(C)C(CC[C@]5(C)C4CC=C4[C@@H]6CC(C)(C)CC[C@]6(C(=O)O[C@@H]6O[C@H](CO)[C@@H](O)[C@H](O)[C@H]6O)CC[C@]45C)C3(C)C)O[C@H](C(=O)O)[C@H]2O)[C@H](O)[C@H](O)[C@H]1O` (stereo not given in full) here?
**A.** 0.705% [at 11.6 µM]

**Q.** For `COc1ccc(/C=C/C(=O)O[C@@H]2[C@@H](O)[C@H](C)O[C@@H](O[C@H]3[C@@H]4C=CO[C@@H](O[C@H]5O[C@@H](CO)[C@H](O)[C@@H](O)[C@@H]5O)[C@@H]4[C@@]4(CO)O[C@@H]34)[C@@H]2OC(C)=O)cc1`, which Potency is on record?
**A.** inactive

**Q.** Which Potency does the source give for `O=C(O)c1cc2cccc([N+](=O)[O-])c2[nH]1` here?
**A.** inactive
